7 sequences from PMC7862700, “An all-to-all approach to the identification of sequence-specific readers for epigenetic DNA modifications on cytosine” can be followed below.

What all share (assay): DAPPL (digital affinity profiling via proximity ligation, sequencing); 10 mM Tris-HCl pH 7.5, 50 mM NaCl, 1 mM DTT, 4% glycerol, room temperature, 30 min; GST-TFs on glutathione beads, 16-mer random dsDNA library, 0.1% formaldehyde crosslink after washing; high values mean tight binding
The target in one experiment is T1, FEV (Homo sapiens, UniProt Q99581 1-238).
T1 sequence: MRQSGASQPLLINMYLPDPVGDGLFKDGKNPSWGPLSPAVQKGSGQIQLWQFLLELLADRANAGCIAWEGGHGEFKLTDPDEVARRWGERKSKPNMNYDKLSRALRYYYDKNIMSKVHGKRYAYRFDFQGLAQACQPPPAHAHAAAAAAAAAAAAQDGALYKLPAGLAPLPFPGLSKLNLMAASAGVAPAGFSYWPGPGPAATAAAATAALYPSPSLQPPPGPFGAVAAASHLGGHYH
As to conditions: protein: recombinant; tags: N-terminal GST; dsDNA, one strand shown. In short, it runs like this: (§1)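 Beads coated with glutathione captured GST-fused human transcription factors that had been expressed in yeast, and the factors were then given DNA barcodes and pooled with a tag-only sample. The pools were incubated with 200 nmole of a random double-stranded 16-mer DNA library in Tris/NaCl/DTT/glycerol buffer for 30 min at room temperature, washed, crosslinked with 0.1% formaldehyde and proximity-ligated with BsaI/T4 ligase at 37 °C for 1 h. PCR amplification and Illumina NextSeq500 sequencing came last. Binding signal is each hexamer's read frequency for a factor divided by its frequency for the tag-only sample.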

For a further experiment, the target named is ETV5 (Homo sapiens, UniProt P41161 1-510). As to conditions: protein: recombinant; tags: N-terminal GST; dsDNA, one strand shown. In short, it runs like this: as §1
The target of a further experiment is HSF1 (Homo sapiens, UniProt Q00613 1-529). The following applies: protein: recombinant; tags: N-terminal GST; chain copies: 3; dsDNA, one strand shown. In short, it runs like this:
as §1

The next experiment deals with T2, SPIC (Homo sapiens, UniProt Q8N5J4 1-248).
T2 sequence: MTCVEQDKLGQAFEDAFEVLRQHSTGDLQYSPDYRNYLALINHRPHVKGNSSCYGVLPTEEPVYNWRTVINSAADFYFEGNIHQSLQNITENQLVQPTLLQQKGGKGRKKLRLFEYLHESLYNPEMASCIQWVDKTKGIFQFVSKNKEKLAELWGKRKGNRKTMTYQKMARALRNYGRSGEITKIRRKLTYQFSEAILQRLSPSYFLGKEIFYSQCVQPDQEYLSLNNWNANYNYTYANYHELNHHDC
The following applies: protein: recombinant; tags: N-terminal GST; dsDNA, one strand shown. In short, it runs like this:
as §1

Another experiment has as its target ELF4 (Homo sapiens, UniProt Q99607 1-663). As to conditions: protein: recombinant; tags: N-terminal GST; dsDNA, one strand shown. In short, it runs like this:
as §1

The next experiment has as its target T3, ELK4 (Homo sapiens, UniProt P28324-2 1-405).
T3 sequence: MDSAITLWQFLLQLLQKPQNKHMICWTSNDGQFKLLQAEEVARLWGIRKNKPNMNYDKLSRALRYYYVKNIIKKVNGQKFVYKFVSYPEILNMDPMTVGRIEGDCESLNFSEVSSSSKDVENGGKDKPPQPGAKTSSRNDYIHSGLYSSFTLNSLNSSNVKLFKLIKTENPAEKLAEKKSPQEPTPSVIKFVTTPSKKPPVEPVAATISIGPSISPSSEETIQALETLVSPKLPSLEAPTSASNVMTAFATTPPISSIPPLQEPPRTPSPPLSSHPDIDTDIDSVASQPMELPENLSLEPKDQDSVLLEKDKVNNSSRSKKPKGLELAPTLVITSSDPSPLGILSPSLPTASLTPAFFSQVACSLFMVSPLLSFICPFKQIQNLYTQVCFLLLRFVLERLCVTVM
As to conditions: protein: recombinant; tags: N-terminal GST; dsDNA, one strand shown. In short, it runs like this:
as §1

The target in a further experiment is T4, ETV2 (Homo sapiens, UniProt O00321 1-342).
T4 sequence: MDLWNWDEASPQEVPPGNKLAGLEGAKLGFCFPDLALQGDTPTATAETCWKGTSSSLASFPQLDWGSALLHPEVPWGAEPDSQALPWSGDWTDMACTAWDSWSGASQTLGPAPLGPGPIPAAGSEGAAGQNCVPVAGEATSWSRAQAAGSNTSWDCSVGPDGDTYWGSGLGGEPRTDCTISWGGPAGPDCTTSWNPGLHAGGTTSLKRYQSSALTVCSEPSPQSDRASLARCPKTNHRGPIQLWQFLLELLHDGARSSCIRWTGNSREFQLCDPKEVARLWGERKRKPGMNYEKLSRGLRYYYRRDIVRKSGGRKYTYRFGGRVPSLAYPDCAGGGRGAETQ
As to conditions: protein: recombinant; tags: N-terminal GST; dsDNA, one strand shown. In short, it runs like this:
as §1

Another experiment deals with T5, ELF3 (Homo sapiens, UniProt P78545 1-371).
T5 sequence: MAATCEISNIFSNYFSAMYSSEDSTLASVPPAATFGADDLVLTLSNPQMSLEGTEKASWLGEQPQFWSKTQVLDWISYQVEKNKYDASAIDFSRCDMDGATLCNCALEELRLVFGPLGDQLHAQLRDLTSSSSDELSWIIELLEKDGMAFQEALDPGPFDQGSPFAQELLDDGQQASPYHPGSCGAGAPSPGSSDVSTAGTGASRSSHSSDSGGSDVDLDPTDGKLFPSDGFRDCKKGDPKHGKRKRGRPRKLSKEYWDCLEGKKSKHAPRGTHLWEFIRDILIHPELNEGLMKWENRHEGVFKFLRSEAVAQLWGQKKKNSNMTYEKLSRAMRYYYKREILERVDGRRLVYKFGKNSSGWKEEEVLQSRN
The following applies: protein: recombinant; tags: N-terminal GST; dsDNA, one strand shown. In short, it runs like this: as §1

For another experiment, the target named is CRX (Homo sapiens, UniProt O43186 1-299). As to conditions: protein: recombinant; tags: N-terminal GST; dsDNA, one strand shown. In short, it runs like this: as §1
In another experiment the target is ETV1 (Homo sapiens, UniProt P50549 1-477). As to conditions: protein: recombinant; tags: N-terminal GST; dsDNA, one strand shown. In short, it runs like this:
as §1

HSF1, sequence (Q00613 whole entry): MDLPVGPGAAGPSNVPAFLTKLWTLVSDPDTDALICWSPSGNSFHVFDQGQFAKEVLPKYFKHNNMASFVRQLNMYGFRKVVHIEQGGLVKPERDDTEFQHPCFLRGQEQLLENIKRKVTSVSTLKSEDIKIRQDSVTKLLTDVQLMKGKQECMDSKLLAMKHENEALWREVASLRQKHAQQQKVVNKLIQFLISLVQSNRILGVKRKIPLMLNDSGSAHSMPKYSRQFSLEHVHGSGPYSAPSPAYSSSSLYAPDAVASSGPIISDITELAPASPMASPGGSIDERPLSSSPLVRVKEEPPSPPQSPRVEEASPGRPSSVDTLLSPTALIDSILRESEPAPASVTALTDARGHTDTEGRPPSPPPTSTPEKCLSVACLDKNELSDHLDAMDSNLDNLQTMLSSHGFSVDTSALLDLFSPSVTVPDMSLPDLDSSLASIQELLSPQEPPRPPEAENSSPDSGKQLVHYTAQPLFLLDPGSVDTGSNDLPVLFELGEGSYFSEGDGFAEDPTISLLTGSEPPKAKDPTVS
ELF4, sequence (Q99607 whole entry): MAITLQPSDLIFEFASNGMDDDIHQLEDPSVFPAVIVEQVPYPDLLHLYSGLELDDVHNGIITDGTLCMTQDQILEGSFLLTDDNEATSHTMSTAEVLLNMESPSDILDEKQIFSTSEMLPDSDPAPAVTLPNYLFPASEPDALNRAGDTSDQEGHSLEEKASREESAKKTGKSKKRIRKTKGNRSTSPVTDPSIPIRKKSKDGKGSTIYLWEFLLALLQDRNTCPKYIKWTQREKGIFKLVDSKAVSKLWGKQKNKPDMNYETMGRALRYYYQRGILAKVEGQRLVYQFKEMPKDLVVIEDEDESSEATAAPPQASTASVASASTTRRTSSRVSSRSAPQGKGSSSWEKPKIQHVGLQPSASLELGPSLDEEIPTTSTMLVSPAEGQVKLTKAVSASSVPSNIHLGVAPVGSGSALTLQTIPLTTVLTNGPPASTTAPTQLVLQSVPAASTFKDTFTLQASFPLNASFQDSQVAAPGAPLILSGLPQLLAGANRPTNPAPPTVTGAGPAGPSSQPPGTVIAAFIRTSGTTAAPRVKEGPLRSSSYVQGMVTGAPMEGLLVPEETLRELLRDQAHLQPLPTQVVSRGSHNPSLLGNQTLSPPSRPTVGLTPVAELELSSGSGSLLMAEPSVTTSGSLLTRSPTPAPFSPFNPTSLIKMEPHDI
ETV1, sequence (P50549 whole entry): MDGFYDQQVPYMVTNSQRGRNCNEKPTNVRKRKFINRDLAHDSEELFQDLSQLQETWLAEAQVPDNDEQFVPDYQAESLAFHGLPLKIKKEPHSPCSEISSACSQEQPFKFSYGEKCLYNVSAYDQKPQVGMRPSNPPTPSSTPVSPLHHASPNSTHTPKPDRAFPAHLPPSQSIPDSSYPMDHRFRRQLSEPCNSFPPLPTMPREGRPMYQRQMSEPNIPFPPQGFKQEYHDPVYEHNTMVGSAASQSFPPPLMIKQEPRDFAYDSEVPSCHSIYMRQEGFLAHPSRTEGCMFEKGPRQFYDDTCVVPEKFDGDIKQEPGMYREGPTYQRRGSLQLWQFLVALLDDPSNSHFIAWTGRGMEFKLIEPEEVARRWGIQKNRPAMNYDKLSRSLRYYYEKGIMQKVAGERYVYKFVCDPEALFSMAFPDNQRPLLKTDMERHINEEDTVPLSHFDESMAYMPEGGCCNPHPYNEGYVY
ETV5, sequence (P41161 whole entry): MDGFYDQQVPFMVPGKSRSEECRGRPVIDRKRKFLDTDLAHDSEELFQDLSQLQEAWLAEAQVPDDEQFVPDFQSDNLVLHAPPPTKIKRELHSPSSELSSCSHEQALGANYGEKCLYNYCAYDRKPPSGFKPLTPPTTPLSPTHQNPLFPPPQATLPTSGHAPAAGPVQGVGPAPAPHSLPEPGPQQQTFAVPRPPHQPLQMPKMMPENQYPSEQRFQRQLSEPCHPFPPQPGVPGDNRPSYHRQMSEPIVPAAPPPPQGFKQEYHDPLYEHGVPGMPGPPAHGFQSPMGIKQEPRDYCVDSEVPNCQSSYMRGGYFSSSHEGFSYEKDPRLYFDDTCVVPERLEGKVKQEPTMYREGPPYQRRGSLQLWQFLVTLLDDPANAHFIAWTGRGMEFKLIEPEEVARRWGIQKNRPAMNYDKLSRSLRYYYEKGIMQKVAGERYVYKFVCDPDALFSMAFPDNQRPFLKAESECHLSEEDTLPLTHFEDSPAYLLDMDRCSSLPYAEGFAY
CRX, sequence (O43186 whole entry): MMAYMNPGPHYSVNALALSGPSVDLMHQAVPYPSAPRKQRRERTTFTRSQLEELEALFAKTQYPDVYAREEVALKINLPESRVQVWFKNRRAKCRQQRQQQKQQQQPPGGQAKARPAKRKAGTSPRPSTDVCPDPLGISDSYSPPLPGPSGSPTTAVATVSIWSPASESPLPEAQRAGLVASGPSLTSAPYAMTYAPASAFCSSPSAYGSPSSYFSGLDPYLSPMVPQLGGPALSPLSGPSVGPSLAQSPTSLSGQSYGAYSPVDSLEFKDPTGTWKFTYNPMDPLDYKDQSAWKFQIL

For the sequence CGGCTC, the binding signal in the experiment with FEV was 1.33 fold enrichment (6-mer frequency, TF over GST control); with ETV5 it was 1.28 fold enrichment (6-mer frequency, TF over GST control); in the experiment with HSF1, 1.21 fold enrichment (6-mer frequency, TF over GST control); in the experiment with SPIC, 1.23 fold enrichment (6-mer frequency, TF over GST control); in the experiment with ELF4 it was 1.35 fold enrichment (6-mer frequency, TF over GST control); with ELK4, 1.22 fold enrichment (6-mer frequency, TF over GST control). The binding signal with ETV2 was 1.42 fold enrichment (6-mer frequency, TF over GST control); in the experiment with ELF3, 1.48 fold enrichment (6-mer frequency, TF over GST control); in the experiment with CRX, 1.26 fold enrichment (6-mer frequency, TF over GST control); with ETV1, 1.29 fold enrichment (6-mer frequency, TF over GST control).
On to CCTTCT, for which the binding signal is 1.59 fold enrichment (6-mer frequency, TF over GST control) with FEV; 1.59 fold enrichment (6-mer frequency, TF over GST control) in the experiment with ETV5; 2.98 fold enrichment (6-mer frequency, TF over GST control) with HSF1; 1.63 fold enrichment (6-mer frequency, TF over GST control) in the experiment with SPIC; 1.76 fold enrichment (6-mer frequency, TF over GST control) with ELF4; 1.68 fold enrichment (6-mer frequency, TF over GST control) in the experiment with ELK4. Besides, the binding signal in the experiment with ETV2 is 1.65 fold enrichment (6-mer frequency, TF over GST control); in the experiment with ELF3, 1.54 fold enrichment (6-mer frequency, TF over GST control); in the experiment with CRX it was 1.92 fold enrichment (6-mer frequency, TF over GST control); with ETV1, 1.63 fold enrichment (6-mer frequency, TF over GST control).
As for TTTCTC, the binding signal was 1.52 fold enrichment (6-mer frequency, TF over GST control) with FEV; 1.53 fold enrichment (6-mer frequency, TF over GST control) in the experiment with ETV5; 2.63 fold enrichment (6-mer frequency, TF over GST control) with HSF1; 1.55 fold enrichment (6-mer frequency, TF over GST control) in the experiment with SPIC; 1.6 fold enrichment (6-mer frequency, TF over GST control) with ELF4; 1.78 fold enrichment (6-mer frequency, TF over GST control) in the experiment with ELK4. The binding signal with ETV2 is 1.65 fold enrichment (6-mer frequency, TF over GST control); in the experiment with ELF3 it was 1.86 fold enrichment (6-mer frequency, TF over GST control); with CRX, 1.67 fold enrichment (6-mer frequency, TF over GST control); with ETV1, 1.46 fold enrichment (6-mer frequency, TF over GST control).
Regarding TTACCC, the binding signal was 1.36 fold enrichment (6-mer frequency, TF over GST control) in the experiment with FEV; 1.36 fold enrichment (6-mer frequency, TF over GST control) with ETV5; 1.43 fold enrichment (6-mer frequency, TF over GST control) in the experiment with HSF1; 1.4 fold enrichment (6-mer frequency, TF over GST control) with SPIC; 1.48 fold enrichment (6-mer frequency, TF over GST control) with ELF4; 1.38 fold enrichment (6-mer frequency, TF over GST control) with ELK4. The binding signal is 1.56 fold enrichment (6-mer frequency, TF over GST control) in the experiment with ETV2; 1.14 fold enrichment (6-mer frequency, TF over GST control) with ELF3; 1.95 fold enrichment (6-mer frequency, TF over GST control) with CRX; 1.35 fold enrichment (6-mer frequency, TF over GST control) in the experiment with ETV1.
CATTTT: the binding signal with FEV is 1.19 fold enrichment (6-mer frequency, TF over GST control); with ETV5, 1.23 fold enrichment (6-mer frequency, TF over GST control); with HSF1, 1.19 fold enrichment (6-mer frequency, TF over GST control); with SPIC it was 1.18 fold enrichment (6-mer frequency, TF over GST control); in the experiment with ELF4, 1.32 fold enrichment (6-mer frequency, TF over GST control); with ELK4, 1.32 fold enrichment (6-mer frequency, TF over GST control). Moreover, the binding signal was 1.35 fold enrichment (6-mer frequency, TF over GST control) with ETV2; 1.21 fold enrichment (6-mer frequency, TF over GST control) in the experiment with ELF3; 1.04 fold enrichment (6-mer frequency, TF over GST control) with CRX; 1.24 fold enrichment (6-mer frequency, TF over GST control) in the experiment with ETV1.
As for ACAATC, the binding signal with FEV was 1.11 fold enrichment (6-mer frequency, TF over GST control); with ETV5, 1.1 fold enrichment (6-mer frequency, TF over GST control); in the experiment with HSF1 it was 1.43 fold enrichment (6-mer frequency, TF over GST control); in the experiment with SPIC, 1.17 fold enrichment (6-mer frequency, TF over GST control); in the experiment with ELF4, 1.11 fold enrichment (6-mer frequency, TF over GST control); with ELK4, 1.15 fold enrichment (6-mer frequency, TF over GST control). Besides, the binding signal in the experiment with ETV2 was 1.18 fold enrichment (6-mer frequency, TF over GST control); in the experiment with ELF3, 1.29 fold enrichment (6-mer frequency, TF over GST control); in the experiment with CRX it was 1.36 fold enrichment (6-mer frequency, TF over GST control); with ETV1 it was 1.16 fold enrichment (6-mer frequency, TF over GST control).
CCAATA: the binding signal is 1.19 fold enrichment (6-mer frequency, TF over GST control) in the experiment with FEV; 1.29 fold enrichment (6-mer frequency, TF over GST control) with ETV5; 1.12 fold enrichment (6-mer frequency, TF over GST control) with HSF1; 1.18 fold enrichment (6-mer frequency, TF over GST control) with SPIC; 1.29 fold enrichment (6-mer frequency, TF over GST control) with ELF4; 1.23 fold enrichment (6-mer frequency, TF over GST control) with ELK4. Moreover, the binding signal in the experiment with ETV2 was 1.09 fold enrichment (6-mer frequency, TF over GST control); with ELF3, 1.25 fold enrichment (6-mer frequency, TF over GST control); in the experiment with CRX, 1.22 fold enrichment (6-mer frequency, TF over GST control); with ETV1, 1.21 fold enrichment (6-mer frequency, TF over GST control).
